# According to PubChem BioAssay (NCATS):
# Records with an inconclusive call do not appear. Values without a mark were called inactive. Activity calls are given as the source filed them. Calls come from the whole dose curve; as a rule, active = well fitted curve in either direction with a large enough effect (not every such curve was filed as active); inconclusive = small, poorly fitted or top-dose-only effect, or another doubt; inactive = flat fitted curve, though single readings scatter.
# Molecular target: Mitogen-activated protein kinase 10 (Mus musculus) (UniProt Q61831)
# Assay: JNK3 AlphaScreen Assay (AID 530);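 note: kinase came from lysate of stimulated human HepG2 cells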
# Settings: JNK3 lysate, c-Jun phosphorylation; series mostly up to 57.1 µM; activity change, negative = inhibition: at the top concentration
# Text: NIH Chemical Genomics Center [NCGC]
# NIH Molecular Libraries Screening Centers Network [MLSCN]
# The c-jun N-terminal kinase (JNK) family are serine/threonine protein kinases that phosphorylate c-jun, a component of the transcription factor […] (AP-1). JNK kinases are members of the mitogen-activated protein kinase family including the extracellular regulated kinases and p38 kinases. Three JNK genes (JNK 1, 2, and 3) have been identified in humans so far. JNK1 and JNK2 have a broad distribution and JNK3 is primarily found in neuronal tissues and cardiac myocytes.
# JNK3 has been under consideration as a target for the treatment of neurodegenerative disorders. […] JNK pathway is also involved in pathological process in a mouse model of Parkinson's disease (Xia et al., 2001).
# Given these potential tissue distributions and links to neuroprotection, JNK3 inhibitors should provide useful investigational tools to study the role of this kinase in several diseases including, arthritis, stroke, myocardial infarction, ischemic injury and Parkinson's disease.
# A homogeneous AlphaScreen is developed to measure the activity of JNK3. AlphaScreen is a two bead-based proximity-dependent chemical energy transfer luminescent assay platform. The phosphorylation of a biotinylated c-jun substrate by JNK3 can be detected with an antibody raised against phosphorylated c-jun. This process brings streptavidin donor beads and Protein-A acceptor beads to within a proximity range of <200 nm, and subsequently lead a chemical luminescent reaction upon exciting donor beads with 680 nm laser excitation light. Inhibition of JNK3 activity by small molecules and subsequent decrease in the antibody binding to biotinylated c-jun could attenuate or abolish this chemical luminescent reaction.
# Yang DD, Kuan CY, Whitmarsh AJ, Rincon M, Zheng TS, Davis RJ, Rakic P and Flavell RA (1997) Absence of excitotoxicity-induced apoptosis in the hippocampus of mice lacking the Jnk3 gene. Nature 389:865-870. [PMID: 9349820]
# Herdegen T, Claret FX, Kallunki T, Martin-Villalba A, Winter C, Hunter T, and Karin M (1998) Lasting N-terminal phosphorylation of c-Jun and activation of c-Jun N-terminal kinases after neuronal injury. J.Neurosci. 18:5124-5135. [PMID: 9651196]
# Xia XG, Harding T, Weller M, Bieneman A, Uney JB and Schulz JB (2001) Gene transfer of the JNK interacting protein-1 protects dopaminergic neurons in the MPTP model of Parkinson's disease. Proc.Natl.Acad.Sci.U.S.A. 98:10433-10438.
# NCGC Assay Protocol Summary:
# GST-cJun (1-79) (Stratagene, La Jolla CA, #205145) was biotnylated by PerkinElmer (PerkinElmer-BioSignalInc. Montreal, Canada) and was detectable by the streptavidin Donor beads. Anti-(phospho)cJun (Ser73) antibody was from UpState (Charlottesvilles, VA, #06-659). JNK3-containing lysates were generated from HepG2 cells and pre-activated by interleukin1-beta and tumor necrosis factor alpha. All reagents were stored at -20 C before using. Phosphorylated biotinylated-GST-cJun was recognized by Anti-(phospho)cJun (Ser73) antibody and this process brings acceptor and donor beads together. Therefore JNK3 phosphorylation of cJun can be measured by Alpha reading by EnVision (PerkinElmer, Boston, MA).
# The composition of kinase buffer was (in mM) 20 tris- HCl (pH 7.6) 10 MgCl2, 1 DTT, and 0.1 Na3VO4 and 0.01% Tween-20. Beads were diluted in detection buffer containing (in mM) 20 tris-HCl (pH 7.7), 20 NaCl and 80 EDTA and 0.3% BSA. The assay was performed at room temperature. All compounds were screened as titrations from 0.6 nM to 46 uM final concentration. The assay was performed in 1536-well format (white solid bottom and untreated) as follows:
# Sequence,Parameter,Value,Description
# 1,Reagent,3 uL,Biotin-GST-cJun, Anti-(phospho)cJun and pre-activated JNK3-containing lysates
# 2,Compound,23 nL,Final concentration was 0.6nM to 46uM
# 3,Time,15 minutes,Room Temperature
# 4,Reagent,1 uL,ATP final concentration 10uM
# 6,Reagent,0.5 uL,2ng/well bead mixture
# […]
# % is set by controls: 0 for no effect and ±100 for the full control effect.
SMILES,outcome,"activity change, negative = inhibition"
CC(C)(c1ccc(O)cc1)c1ccc(O)cc1,inactive,
CCN(CC)CCOc1ccc(/C(=C(\Cl)c2ccccc2)c2ccccc2)cc1,,-11.4% [at 25.6 µM]
O=C(O)/C=C(\CC(=O)O)C(=O)O,,4.55% [at 11.4 µM]
CC(C)C(C)(C)C(C)(C)C(C)(C)S,,5.66%
O=C(NO)c1ccccc1,,-2.19%
Nc1c2ccccc2nc2ccccc12,,12.9%
Oc1ccccc1,,6.84%
Nc1cccc2c(N)cccc12,,16.7%
CN(C)c1cc2c(Nc3ccc4c(cnn4Cc4ccccc4)c3)ncnc2cn1,,6.25%
c1ccc2occc2c1,,7.61%
Clc1ccc2c(c1)N=C(N1CCNCC1)c1ccccc1N2,,-7.88%
CC(C)(C)c1ccc(O)c(O)c1,,13.6%
OC(CCCN1CCCCC1)(c1ccccc1)c1ccccc1,,-15.7% [at 25.6 µM]
CC(C)N(CCC(=O)c1ccc2ccccc2c1)Cc1ccccc1,,-11.5%
COc1cc(C=O)ccc1O,,4.88%
O=C(Oc1ccccc1)c1ccccc1O,,-0.798%
Cc1ncc(CO)c(CO)c1O,,-2.57% [at 25.6 µM]
O=C(c1ccccc1)c1ccccc1,,-3.19%
O=C1NC(c2cccc([N+](=O)[O-])c2)=CCN1c1ccccc1O,,-3.29%

SMILES,outcome,"activity change, negative = inhibition"
CCCCC(CC)COC(=O)c1ccccc1C(=O)O (configuration not stated),,2.88%
CCOC(=O)NNc1nncc2ccccc12,,1.1% [at 25.6 µM]
O=C(CCCCC(=O)Nc1c(I)cc(I)c(C(=O)O)c1I)Nc1c(I)cc(I)c(C(=O)O)c1I,,2.18% [at 25.6 µM]
C[C@@H](C1=C(CCN(C)C)Cc2ccccc21)c1ccccn1,,16%
C[N+](C)(C)CCO,,24.3%
Brc1ccccc1-c1ccccc1,,-0.755%
CN(C(=O)C(Cl)Cl)c1ccc(OC(=O)c2ccco2)cc1,,0.99% [at 25.6 µM]
CCCC(=O)c1cc(O)c(O)cc1O,,-21.7%
NC(N)=NCCCCN=C(N)N,inactive,
OCc1c[nH]c2ccccc12,,6.58%
C1=CC2C3C=CC(C3)C2C1 (configuration not stated),,-6.21%
CC(=O)OC/C=C(C)/C=C/C=C(C)/C=C/C1=C(C)CCCC1(C)C,,19.2%
COc1ccccc1N1CCN(CCN2C(=O)CC3(CCCC3)CC2=O)CC1,,-5.06%
CCCCCCCCCCCCCCCC[n+]1ccccc1,,11.5%
Nc1ccc(O)cc1,,-12.7%
Nc1c[n+](N2CCOCC2)no1,,-18.9%
Brc1ccc([C@H]2CN3CCSC3=N2)cc1,,18.4%
NCC(=O)O,,-7.52%
